Screening data deposited in PubChem BioAssay by several laboratories.
Shown are actives, neighbours in structure and some others; about 2.1% of the full set was active somewhere.
Platelet DG rel = platelet dense granule release activity; human platelet-rich plasma, SFLLRN dense granule ATP release, luminescence; inhibition, %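 (compounds screened at 7.5 µM in platelet-rich plasma)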; hit rate 0.22% among 300,000; AID 1663;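 active = mean replicate score, as percent of positive control, at or above 50; inconclusive = mean below 50 but at least one replicate at or above 50; inactive = mean and every replicate below 50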
Wee1 stabilizer = blocks degradation of human Wee1 kinase | hit rate 1.2% among 220,000 | P30291 | reporter increase, % at 5 µM | HeLa Luc-Wee1K328M stability, luciferase luminescence; 100% = proteasome inhibitor MG132 effect;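 active = activation above the mean of all tested compounds plus 3 SD, set per screening run, cut at about 8.8% in these data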;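 also: cells exposed to compound for 20 h before luminescence read; 0% = DMSO alone and 100% = MG132 at 30 µM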
Target sequence (P30291 whole entry K328M): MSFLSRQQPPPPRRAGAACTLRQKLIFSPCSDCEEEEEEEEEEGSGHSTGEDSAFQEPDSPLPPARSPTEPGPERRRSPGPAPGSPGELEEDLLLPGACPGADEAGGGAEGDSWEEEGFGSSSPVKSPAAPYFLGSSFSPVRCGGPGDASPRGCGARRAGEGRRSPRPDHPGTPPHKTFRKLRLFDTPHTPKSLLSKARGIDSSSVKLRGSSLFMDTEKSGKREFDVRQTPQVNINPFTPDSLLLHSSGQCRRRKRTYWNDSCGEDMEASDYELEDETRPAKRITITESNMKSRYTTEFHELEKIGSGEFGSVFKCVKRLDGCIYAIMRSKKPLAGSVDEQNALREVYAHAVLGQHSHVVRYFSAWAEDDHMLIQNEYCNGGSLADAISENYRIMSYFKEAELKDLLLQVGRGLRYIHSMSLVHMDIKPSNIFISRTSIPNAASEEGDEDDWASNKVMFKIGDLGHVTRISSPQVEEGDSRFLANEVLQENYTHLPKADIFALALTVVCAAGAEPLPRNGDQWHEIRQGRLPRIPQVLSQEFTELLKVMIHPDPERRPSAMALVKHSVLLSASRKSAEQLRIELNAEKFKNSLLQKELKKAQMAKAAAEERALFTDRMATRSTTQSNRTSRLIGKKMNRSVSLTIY
HIF activator = HIF pathway transcriptional activation; U2OS HRE-luciferase reporter, luminescence; normalized: DMSO 0%, desferrioxamine 100%; activation, % at 7.5 µM (by protocol); hit rate 0.32% among 300,000;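 active = mean activation of at least 10% of the iron chelator positive control signal, with at least half of replicates also reaching 10%; inconclusive = mean and replicate majority disagree about reaching 10%; inactive = mean and most replicates under 10%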
KLF5 inhibitor = inhibitors of KLF5 expression; DLD-1 KLF5 promoter-luciferase reporter, luminescence; inhibition, % at 5 µM; hit rate 0.23% among 290,000; AID 1700;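 active = inhibition above a per-plate limit of that plate's mean compound inhibition plus 3 SD, cut at about 60% in these data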;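 also: 0% = DMSO wells and 100% = LY294002 at 200 µM; higher means less KLF5 promoter-driven luciferase light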
aSyn 5UTR inh = 5' untranslated region of α-synuclein, MLPCN primary screen. alpha-synuclein 5'UTR reporter, inhibitor activity. inhibition, % (tested at 7.5 µM). hit rate 0.82% among 300,000. AID 1813; in the data active = inhibition above about 60%; inconclusive = no clear call, values can overlap the other calls;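 also: H4 neuroglioblastoma cells stably carrying SNCA 5'UTR luciferase fusion; 0% = DMSO wells and 100% = positive control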
Numbers without * were called inactive; i = inactive; ? = inconclusive; · = not tested or not shown.

SMILES | Platelet DG rel | Wee1 stabilizer | HIF activator | KLF5 inhibitor | aSyn 5UTR inh
Nc1nc(-c2ccccn2)nc(N)c1Cc1ccccc1F | -7 | 1 | 4 | -41 | -246
Cc1cccc(C(=O)O/N=C(\N)c2ccccn2)c1 | 26 | · | -4 | -15 | 70*
COc1ccc(-c2noc3c2-c2nc(-c4ccc(Cl)cc4)sc2CC3)cc1 | -10 | · | 0 | -6 | 5
COc1cc(/C=N/NC(=O)c2nonc2C)ccc1O | 53* | 1 | 0 | -34 | 6
O=C(N/N=C\c1c(O)ccc2ccccc12)c1ccc(S(=O)(=O)N2CCCCC2)cc1 | -13 | 2 | 23* | -9 | 114*
Cc1ccc(S(=O)(=O)NCCC(=O)Nc2ccc(Cl)c(Cl)c2)cc1 | 5 | 1 | -1 | -6 | 5
CN(C(=O)CN1C(=O)C2C3CC(C(Br)C3Br)C2C1=O)C1CCCCC1 (centres undefined) | 16 | · | 0 | -14 | 20
COc1ccccc1C(=O)Nc1ccnn1C1CCN(CC2CC=CCC2)CC1 (centres undefined) | -2 | · | 0 | -9 | -5
O=C(NCCNc1nccc(C(F)(F)F)n1)c1cccs1 | 0 | 9.2* | 1 | 10 | -5
S=C(NC1CCCCC1)NC1CC2C=CC1C2 (centres undefined) | 17 | 9.2* | 0 | -28 | -2
Cc1ccc(SC2CC(=O)N(c3ccc4c(c3)OCCO4)C2=O)cc1 (centres undefined) | 11 | 6 | -1 | -33 | -5
Cc1ccc(S(=O)(=O)Nc2cccc3cccnc23)c([N+](=O)[O-])c1 | -8 | · | 1 | -6 | 71*
Nc1cc(=O)[nH]c(SCC(=O)Nc2ccc(Oc3ccccc3)cc2)n1 | -1 | · | 1 | -8 | 2
CCN1/C(=C/C=C/C=C/c2sc3ccccc3[n+]2CC)Sc2ccccc21 | 23 | 2 | -1 | -8 | 126*
O=C(N/N=C(\c1ccccc1)c1ccccn1)c1ccccc1Cl | 13 | · | 47* | 53 | 68*
C/C(CC(=O)Nc1ccccn1)=N\NC(=O)c1ccccc1 | -6 | 1 | -25 | -16 | -58
COc1ccc(NC(=O)Nc2cnccn2)cc1OC | -8 | · | 0 | -3 | 21
O=c1oc2cc(OCCO)ccc2c2c1CCCC2 | 0 | · | 1 | -6 | -5
O=C(NCCN1C(=O)S/C(=C\c2cccnc2)C1=O)c1cc(S(=O)(=O)N2CCOCC2)ccc1F | -7 | 2 | -1 | -2 | -15
CCOC(=O)C(C)/C(C)=N/NC(=O)c1cc2ccccc2cc1O (centres undefined) | -11 | 1 | -1 | -3 | 62*
O=C(O)CCC(=O)N1CCCC1 | 2 | 9.9* | 0 | -17 | -3
CCCCN(CCCC)C(=S)N/N=C/c1c(C)[nH]n(-c2ccccc2)c1=O | -1 | -2 | 0 | -1 | 93*
COc1ccc(C2=C(C=O)Cc3ccccc3O2)cc1 | 20 | · | 0 | · | 98*
CN(C)c1ccc(N/C=C/C(=O)c2ccccc2)cc1 | 88* | -2 | 2 | -37 | -65
CCOc1ccc(C(=O)N[C@H](C(=O)Nc2cccc(S(=O)(=O)N3CCCCC3)c2)C(C)C)cc1 | 0 | 3 | -1 | -13 | 76*
SMILES | Platelet DG rel | Wee1 stabilizer | HIF activator | KLF5 inhibitor | aSyn 5UTR inh
CCN1CCN(Cc2ccc(NC(=O)c3ccc(C)c(NC(=O)C(=O)c4c[nH]c5ccccc45)c3)cc2C(F)(F)F)CC1 | -1 | · | -2 | -28 | 112*
O=C(CCn1c(=S)[nH]c2ccccc2c1=O)NCCSCc1ccccc1 | -6 | -3 | -1 | 8 | 25
COc1cc2c(cc1OC)-c1cc(Nc3cccc(C)c3)nc(=O)n1CC2 | 86* | · | -1 | -38 | 40
COC(=O)C1=C2SCC(=O)N2C(N)=C(C#N)C1 | 17 | 12* | 0 | -12 | -1
CN(C)CCNC(=O)C(=O)C1C(=O)Nc2ccccc21 (centres undefined) | 2 | -1 | 0 | -6 | -17
COc1ccc(-c2n[nH]c(=S)nc2-c2ccc(OC)cc2)cc1 | 3 | · | -1 | -1 | 13
CCN(CC(=O)Nc1c(F)cccc1F)C(=O)/C=C/c1ccc(S(=O)(=O)N2CCCCCC2)cc1 | -4 | · | -5 | · | 78*
CCN(CC)S(=O)(=O)c1ccc2c(c1)C(=NO)c1cc(S(=O)(=O)N(CC)CC)ccc1-2 | 7 | 1 | -3 | 2 | 115*
CC(C)C1COS(=O)(=O)NC1CC(=O)SC(C)(C)C (centres undefined) | -5 | · | 0 | 4 | -19
Cc1ccc2nc(-c3ccc(NC(=S)NC(=O)C(C)C)cc3)sc2c1 | 8 | 1 | 2 | -67 | -208
Cc1ccccc1-c1nc(-c2ccccn2)no1 | 47 | 4 | -7 | 10 | 95*
CCOc1ccc(Nc2ncnc3c2cnn3C)cc1 | -1 | · | 1 | -6 | -23
O=C(NC1CCSc2ccccc21)c1cccc([N+](=O)[O-])c1 (centres undefined) | -6 | · | 1 | -23 | -12
CCC(C)(C)c1ccc(Oc2cccc(C(=O)O)c2)cc1 | 0 | 3 | 1 | -173 | -95
c1ccc(-c2csc(NC3=NCCCCC3)n2)cc1 | 0 | -1 | 1 | -29 | -99
COCCCNC(=O)c1cccs1 | 2 | 1 | -1 | -7 | -24
CN=c1scc(-c2c[nH]c3ccccc23)n1C | · | 12* | · | 1 | ·
CC(=O)c1sc(NC(=O)C2COc3ccccc3O2)nc1C (centres undefined) | -5 | 0 | -3 | -38 | 62*
CCOc1ccccc1CN1CCN(S(C)(=O)=O)CC1 | 2 | -2 | 14* | -11 | 32
Clc1ccccc1-c1ncc2ccccn12 | -4 | 8.9* | 3 | -67 | -98
CCn1cc(C(=O)O)c(=O)c2cnc(N3CCN(C(=S)NC(=O)c4ccc(OC)cc4)CC3)nc21 | -7 | · | 1 | 21 | -3
O=C(Nc1ncccc1O)c1ccc(S(=O)(=O)Nc2ccccc2)cc1 | 6 | · | 72* | · | i
COc1ccc(/C=N/Nc2cc(OC)ncn2)cc1 | 52* | -2 | -1 | -58 | 19
O=C(NCCSc1c[nH]c2ccccc12)c1ccc(Br)o1 | 8 | 0 | 16* | -6 | -10
CCCS(=O)(=O)N1CCCC(C(=O)Oc2ccc(Cl)cc2)C1 (centres undefined) | 3 | · | -13 | -31 | 1
COc1ccc(/C=N/Nc2nonc2N)c(OC)c1 | 4 | -2 | 1 | -28 | 44
CC1=NN(c2nc(-c3ccc(C)cc3)cs2)C(=O)C1N=Nc1ccccc1O (centres undefined) | 4 | 1 | 1 | -14 | 63*
O=C(O[C@@H]1OC2COC(=O)c3cc(O)c(O)c(O)c3-c3c(cc(O)c(O)c3O)C(=O)O[C@@H]([C@H]1O)[C@@H]2O)c1cc(O)c(O)c(O)c1 | 15 | 9.7* | 0 | -20 | -4
Cc1oc2c(CN3CCCCC3C)c(O)ccc2c(=O)c1-c1ccc(Br)cc1 (centres undefined) | -3 | · | -1 | -6 | -4
COc1ccc(C(=O)N2CCC(c3ccccc3)CC2)c(OC)c1OC | 13 | -3 | 0 | -8 | 15
